Pf growth 48h = inhibits P. falciparum growth in the first generation, 48 h. Potency, µM (doses to about 28.7 µM), usual class: inhibitors. hit rate 5.9% among 310,000. AID 504832. P. falciparum luciferase growth in erythrocytes, 48 h; active = well fitted inhibition curve with a large enough effect; inconclusive = small, poorly fitted or top-dose-only effect, or another doubt; inactive = no such curve, though single readings can be large or run the other way
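First compound was added to culture medium, then infected red cells at 0.1% parasitemia and 2% hematocrit (final). After incubation at 37 C under 5% CO2, luciferase detection reagent was dispensed and light output recorded.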
Pf growth 96h = P. falciparum growth inhibition at 96 hours. P. falciparum luciferase reporter growth, 96 h. Potency, µM (highest dose often 28.7 µM), most hits filed as inhibitors. hit rate 6.9% among 320,000. AID 504834; active = well fitted inhibition curve with a large enough effect; inconclusive = small, poorly fitted or top-dose-only effect, or another doubt; inactive = no such curve, though single readings can be large or run the other way
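Parasite growth measured via integrated firefly luciferase reporter in P. falciparum. Infected erythrocytes at 2% hematocrit, 0.05% parasitemia final were treated 96 hours at 37 C under 5% CO2, and luminescence was read.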
SARS PLpro yeast = SARS-CoV PLP inhibition in yeast | S. cerevisiae expressing SARS-CoV PLpro, growth rescue | Potency, µM (top dose mostly 32.9 µM), hits mostly activators | hit rate 0.19% among 330,000; also: nearly all actives have a fitted effect of over 55% in size
NS1 inh = inhibitors of influenza NS1 protein function | Potency, µM (top dose mostly 46.1 µM) | hit rate 0.4% among 270,000 | AID 2326; also: actives are rising curves; nearly all actives have a fitted effect of over 50% in size
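Growth recovery, yeast-based: influenza A NS1 expressed in S. cerevisiae causes slow growth, and suppressors are detected by OD600. The parent strain without NS1 is used as positive control.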
Numbers stand for hits; . = inactive; ? = inconclusive; / = no result given; [ ] = dose if it differs, or a comment. Only some compounds are listed: those with a hit (about 10% of all), similar ones and a draw of the others. Unless noted, calls follow the shape of the full dose curve.

SMILES	Pf growth 48h	Pf growth 96h	SARS PLpro yeast	NS1 inh
CC(C)C1C(=O)CC(c2ccccc2)NC1c1ccccc1 (stereo unspecified)	.	1.2µM	.	.
CCOC(=O)c1c(-c2ccccc2)csc1NC(=O)CSc1ccccc1	?	.	.	.
Cc1ccc(N(CC(O)Cn2c3ccccc3c3ccccc32)S(C)(=O)=O)cc1 (stereo unspecified)	/	?	.	.
Cc1sc(NC(=O)CN(C)C2CCCCC2)nc1-c1ccc2c(c1)CCN2S(=O)(=O)c1ccccc1	/	2.9µM	.	.
Oc1ccc(Br)cc1-c1cc(-c2ccccc2Cl)[nH]n1	2.9µM	4.1µM	.	.
COc1ccc(C2c3[nH]c4ccccc4c3CCN2Cc2ccoc2)c(F)c1 (stereo unspecified)	?	?	.	.
CC(=O)NCCOC(=O)Nc1cccnc1	1.9µM	.	.	.
O=C(C[n+]1cc(-c2ccc(F)cc2)n2c1CCC2)Nc1nc(-c2ccc(F)cc2)cs1	?	?	.	.
O=C(CSc1nc2ccccc2c(=O)n1Cc1ccccc1)Nc1ccc(Br)cc1C(=O)O	.	.	.	.
CC(C)CCNC(=O)C12CN(Cc3ccccc3)CC1C(c1cccc([N+](=O)[O-])c1)=NO2 (stereo unspecified)	?	?	.	.
O=S(=O)(c1ccc2c(c1)N(Cc1ccc(Cl)cc1)C1CCCN21)N1CCOCC1 (stereo unspecified)	?	8.3µM	.	.
CCC(C)(C)n1nnnc1C(c1cc2cccc(C)c2[nH]c1=O)N1CCN(C(=O)c2ccco2)CC1 (stereo unspecified)	1.2µM	.	.	.
COc1ccc(CNCCC(c2ccc(OC(C)C)cc2)c2ccccc2OC)cc1OC (stereo unspecified)	13µM	?	.	.
Cc1ccc(/C=N/NC(=S)N2CCOCC2)cc1	2.3µM	?	.	.
CC1Cc2ccccc2N1CC(=O)NC(c1ccccc1)c1ccccc1 (stereo unspecified)	10µM	6.6µM	.	.
C[C@H]1CC[C@H]2C(=O)N[C@H](Cc3ccccc3)C(=O)N2[C@@H]1c1ccccc1	.	.	.	.
C/C=C/c1cc(CN2CCN(c3ccccc3)CC2)c(O)c(OC)c1	1.31µM	1.65µM	.	/
CCCCCc1ccc(CC(=O)O)cc1	.	9.3µM	.	.
Cc1ccc(-c2nnn(CC(=O)N(CC(=O)NC(C)C)c3cnc4ccccc4c3)n2)o1	.	.	.	.
CCCOC(=O)c1ccc(S(N)(=O)=O)o1	.	7.4µM	.	.
Cc1ccc(S(=O)(=O)N2CCOCC2)cc1NCC(=O)Nc1ccc(OC(F)(F)F)cc1	/	/	.	/
CCOC(=O)N/N=C\c1ccccc1OC/C=C/c1ccccc1	2.94µM	.	.	.
CCN(c1ccc(OC)cc1)S(=O)(=O)c1nnc(NC(=O)c2ccccc2Cl)s1	.	.	.	.
COc1ccc(C)cc1NC(=O)CSc1ccc(-c2sc(C)nc2C)nn1	12µM	.	.	.
CCN(CC)CCNc1nc2nonc2nc1NCCN(CC)CC	8.3µM	12µM	.	.
SMILES	Pf growth 48h	Pf growth 96h	SARS PLpro yeast	NS1 inh
COC(=O)c1ccc2c(c1)c(C#Cc1ccccc1)c(-c1ccccc1)n2C	/	/	.	/
Cc1ccc(OCC(=O)NCCCNC(=O)c2ccco2)cc1	.	.	.	.
CN1CCCN(C(=O)CNC(=O)c2ccc(Cl)cc2Cl)CC1	/	/	.	/
COc1cccc(OC)c1C(=O)Nn1c(-c2cccc(C)c2)nc2ccccc2c1=O	.	?	.	/
CCN(CC)S(=O)(=O)c1ccc(Cl)c(NC2=NCCCCC2)c1	?	.	.	/
CC(C)(C)c1ccc(C(=O)Nc2ccc(S(=O)(=O)Nc3cnc4ccccc4n3)cc2)cc1	13µM	.	.	.
O=C(Nc1ccc(S(=O)(=O)N2CCCC2)cc1)c1cccs1	?	?	.	.
CC(=O)NCCc1nc2cc(NS(=O)(=O)c3ccc(Cl)cc3)ccc2n1C	.	?	.	.
COc1ccc(N2CCN(C(c3cccc(OC)c3OC)c3nnnn3C3CCCC3)CC2)cc1 (stereo unspecified)	?	.	.	.
CN(CC(=O)Nc1ccc(N2CCOCC2)cc1)C(=O)CCc1cc(C(C)(C)C)c(O)c(C(C)(C)C)c1	3.3µM	9.3µM	.	/
Cc1ccc(S(=O)(=O)N2CCC(C(=O)Nc3ccccc3N3CCCC3)CC2)cc1	?	.	.	/
Cc1ccc(C(C)NC(=O)CSc2ccc(S(=O)(=O)N3CCOCC3)cn2)cc1C (stereo unspecified)	12µM	?	.	/
CCCCOc1ccc(C(=O)NCC2(c3ccccc3)CCOCC2)cc1	?	10µM	.	.
O=C(C1CCCN1S(=O)(=O)c1cccc2nsnc12)N1CCCCCC1 (stereo unspecified)	.	.	.	.
Cc1ccc(S(=O)(=O)c2cc3c(=O)n4ccccc4nc3n(CCc3ccccc3)c2=N)cc1	2.08µM	.	.	.
C=CCn1c(SCC(=O)NC2CCCC2)nc2c([nH]c3ccccc32)c1=O	.	.	.	.
COc1ccc(C2CC(c3cccs3)=NN2C(=O)c2ccco2)cc1OC (stereo unspecified)	0.262µM	0.131µM	.	.
OCC[C@@H]1C[C@H](O)[C@@H](O)[C@]2(CCCc3ccccc3O2)O1	.	.	.	.
COc1ccc(C(C)=O)cc1CS(=O)(=O)CC(=O)NCCc1c[nH]c2ccccc12	5.2µM	10µM	.	/
CCOC(=O)C1CCN(C(=O)CCc2c(C)nc3cc(-c4ccccc4)nn3c2C)CC1	/	.	.	.
CCCN(CCC)CCCNC(=S)Nc1ccc2nc(N3CCN(C)CC3)cc(C)c2c1	.	?	.	.
CCN(C(=O)CN1C(=O)S/C(=C\C=C\c2ccccc2)C1=O)C1CCS(=O)(=O)C1 (stereo unspecified)	7.4µM	4.1µM	.	.
CC(=O)N1CCN(c2ccc(NC(=O)c3ccc(N4CCCC4)c([N+](=O)[O-])c3)cc2Cl)CC1	12µM	?	.	.
O=C(/C=C/c1ccc([N+](=O)[O-])cc1)OCC(=O)N1CCCC1	/	/	.	/
COc1ccc(CN2CCNC(=O)C2CC(=O)NC2CCCC2)c(OC)c1 (stereo unspecified)	?	.	.	.
SMILES	Pf growth 48h	Pf growth 96h	SARS PLpro yeast	NS1 inh
CCSc1nnc(-c2ccc(Cl)cc2)c2ccccc12	?	0.093µM	.	.
O=S(=O)(c1ccccc1)c1cnc(-c2ccccc2)nc1N1CCCC1	.	.	.	.
Cc1nonc1NC(=O)CSc1nc2ccccc2o1	13µM	.	.	.
Clc1ccc(OCc2nc(-c3ccncc3)no2)c(Cl)c1	.	10µM	.	.
Cc1ccc(CC(=O)O/N=C(\N)c2ccccn2)cc1	.	.	.	.
CCN1C(=NCc2ccc(OC)cc2)N[C@@H](c2ccccc2)C(C(=O)OC)=C1C	.	?	.	.
O=[N+]([O-])c1cccc(-c2cc3cccc[n+]3cc2-c2cccc([N+](=O)[O-])c2)c1	0.522µM	0.165µM	.	.
O=C(Cn1c(=O)c2cccn2c2ccccc21)NCCc1ccc(Cl)cc1	.	10.4µM	.	.
C[C@H](NC(=O)c1ccccc1Cl)C(=O)OC(C(=O)Nc1cc(C(F)(F)F)ccc1Cl)c1ccccc1 (stereo partly specified)	/	8.3µM	.	.
O=C(N/N=C/c1cc([N+](=O)[O-])ccc1O)c1ccc(COc2ccc3c(c2)CCC3)o1	?	9.28µM	.	.
CSc1cccc(N2CC(C(=O)Nc3cccc(S(=O)(=O)N4CCCC4)c3)CC2=O)c1 (stereo unspecified)	.	?	.	/
O=C(CCc1nnc(Cc2ccc(-c3ccccc3)cc2)o1)N1CCCC1	?	9.3µM	.	.
Cc1cc(C)c(S(=O)(=O)N2CCN(C(=O)c3cc(=O)[nH]c4ccccc34)CC2)c(C)c1	11.7µM	?	.	/
COC(=O)c1cc(-c2cc(OC)ccc2OC)nc2c1c(=O)n(C)c(=O)n2Cc1ccccc1	?	2.1µM	.	.

Compound activity from PubChem BioAssay.
